Assay results: PubChem BioAssay (NCI)
Compounds without any hit were thinned out: in the full panel of roughly 83,000, 20% have a hit.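 In brief: 96-well plates, 48 h treatment, single concentration, percent growth endpoint.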 Values without a mark were called inactive. Activity calls are given as the source filed them. Rule for the calls: active = growth percent below 10; inactive = the rest.

Experiments:
Assay in all cases: NCI-60 one-dose screen, 48 h (100 = growth as untreated, 0 = no growth, -100 = all killed)
Settings in all cases: 10 µM unless noted
NCI-H23 lung = system: NCI-H23 lung
NCI-H226 lung = system: NCI-H226 lung
NCI-H322M lung = system: NCI-H322M lung
HOP-62 NSCLC = system: HOP-62 NSCLC
NCI-H460 lung = system: NCI-H460 lung
HOP-92 NSCLC = system: HOP-92 NSCLC
NCI-H522 lung = system: NCI-H522 lung
A549/ATCC NSCLC = system: A549/ATCC NSCLC
786-0 renal = system: 786-0 renal
COLO 205 colon = system: COLO 205 colon
DU-145 prostate = system: DU-145 prostate
K-562 leukemia = system: K-562 leukemia
MALME-3M melanoma = system: MALME-3M melanoma
MDA-MB-231 breast = system: MDA-MB-231 breast
RXF 393 renal = system: RXF 393 renal
SF-268 CNS = system: SF-268 CNS
SF-295 CNS = system: SF-295 CNS
SF-539 CNS = system: SF-539 CNS
UACC-257 melanoma = system: UACC-257 melanoma
M14 melanoma = system: M14 melanoma

SMILES | growth (NCI-H23 lung) | growth (NCI-H226 lung) | growth (NCI-H322M lung) | growth (HOP-62 NSCLC) | growth (NCI-H460 lung) | growth (HOP-92 NSCLC) | growth (NCI-H522 lung) | growth (A549/ATCC NSCLC) | growth (786-0 renal) | growth (COLO 205 colon) | growth (DU-145 prostate) | growth (K-562 leukemia) | growth (MALME-3M melanoma) | growth (MDA-MB-231 breast) | growth (RXF 393 renal) | growth (SF-268 CNS) | growth (SF-295 CNS) | growth (SF-539 CNS) | growth (UACC-257 melanoma) | growth (M14 melanoma)
CO[C@H]1C[C@@H]2CC[C@@H](C)[C@@](O)(O2)C(=O)C(=O)N2CCCC[C@H]2C(=O)O[C@H]([C@H](C)C[C@@H]2CC[C@@H](O)[C@H](OC)C2)CC(=O)[C@H](C)/C=C(\C)[C@@H](O)[C@@H](OC)C(=O)[C@H](C)C[C@H](C)\C=C/C=C/C=C/1C | 51.3% | 47.9% | 43.7% | 43.8% | 31.9% | 41.1% | 39.4% | 35.1% | 42.1% | 44.3% | 42.1% | 24.4% | 35.1% | 49.6% | -4.23% (active) | 39.3% | 22.4% | 27.4% | 53% | 50.3%
CCCCCCCC12Cc3ccccc3C1=Nc1c(c3ccccc3n1C)C2=O (stereo not given) | 84.8% | 77.8% | 88.4% | 84% | 92.7% | 93.4% | 48.1% | 75.5% | 105% | 112% | 120% | 85.9% | 95.2% | 82.4% | 104% | 100% | 97.4% | 111% | 82.3% | 95.3%
COC(=O)[C@@H](NC(=O)[C@@H](OC)[C@@H]1Cc2cc3cc(OC4CC(OC5CC(O)C(O)C(C)O5)C(O)C(C)O4)c(C)c(O)c3c(O)c2C(=O)[C@H]1OC1CC(OC2CC(OC3CC(C)(O)C(O)C(C)O3)C(O)C(C)O2)C(O)C(C)O1)C(C)C (stereo not given in full) | -6.89% (active) | -23.4% (active) | 24.8% | 6.44% (active) | -6.19% (active) | -18.9% (active) | -20% (active) | 7.37% (active) | -21.2% (active) | 13.8% | 7.21% (active) | 5.81% (active) | -12.3% (active) | 10.9% | -68% (active) | 6.33% (active) | -32.5% (active) | -22.4% (active) | 3.21% (active) | 5.18% (active)
C[C@H]1Oc2cc(cnc2N)-c2c(nn(C)c2C#N)CN(C)C(=O)c2ccc(F)cc21 | 84% | 92.2% | 104% | 50% | 96.7% | 48.4% | 66.5% | 66.1% | 77.9% | 36.3% | 91.9% | 79.4% | 95.6% | 69.7% | 85.5% | 73.1% | 85.9% | 96.4% | 58.5% | 71.9%
C/C(=N\NC(=O)Cn1c(-c2ccc(S(C)(=O)=O)cc2)nc2ccccc21)c1ccc(Cl)cc1 | 86.9% | 83.4% | 94.8% | 88.6% | 97.3% | 98.3% | 75.5% | 77.6% | 102% | 93.4% | 112% | 80.7% | 102% | 90.2% | 92.2% | 91.3% | 90% | 106% | 88.8% | 94%
COc1ccc(C(=O)c2cc(OC)c(OC)c(OC)c2)cc1/C=C/C(=O)c1ccc(F)cc1 | 79.7% | 90.4% | 85.5% | 95.5% | 92.9% | 69.2% | 18.5% | 90.7% | 77.4% | 79.3% | 85.5% | 9.61% (active) | 65.6% | 68.4% | 88.3% | 77% | 84.3% | 51.8% | 86.6% | 72.5%
O=C(COc1cccc(/C=C2\Cc3ccc(Cl)cc3C2=O)c1)Nc1nccs1 | 78.5% | 86.1% | 96.9% | 96.5% | 89.2% | 77.2% | 2.66% (active) | 88.7% | 98.5% | 113% | 108% | 89.5% | 116% | 71.7% | 107% | 108% | 119% | 79.9% | 110% | 107%
Cc1ccc(-[n+]2c3cc(N)c(C)cc3nc3cc(C)c(Nc4ccccc4)cc32)cc1 | -74.4% (active) | -67% (active) | -53.1% (active) | -64.9% (active) | -48.2% (active) | -60.5% (active) | -48.8% (active) | -18.9% (active) | -93% (active) | -94.9% (active) | -79.3% (active) | -22.7% (active) | -58% (active) | -70% (active) | -98.7% (active) | -88.6% (active) | -39.2% (active) | -77% (active) | -48.8% (active) | -93.3% (active)
C[C@@H](NC(=O)c1ncnc(N)c1Cl)c1ncc(C(=O)Nc2cc(C(F)(F)F)c(Cl)cn2)s1 | 59.8% | 78.6% | 80.9% | 63.1% | 71.6% | 64.1% | 46% | 53.2% | 110% | 13.2% | 94.9% | 11.5% | 3.24% (active) | 39% | 106% | 93% | 90.2% | 86.4% | -13.9% (active) | 15%
Cc1ccc(C(=O)Nc2ccc(CN3CCN(C)CC3)c(C(F)(F)F)c2)cc1C#Cc1cnc2cccnn12 | -84.8% (active) | -96.8% (active) | -98.8% (active) | -93.6% (active) | -83.3% (active) | -74.1% (active) | -86.6% (active) | -95.1% (active) | -91% (active) | -88.2% (active) | -99.7% (active) | -64.9% (active) | -85.5% (active) | -85% (active) | -95.1% (active) | -96.4% (active) | -95.7% (active) | -97.2% (active) | -88.3% (active) | -88.8% (active)
CCCCOc1nc2cc(Cl)ccc2cc1/C=C/c1cc(/C=C/c2cc3ccc(Cl)cc3nc2OCCCC)n(-c2ccccc2)n1 | 83.3% | 75.1% | 92.5% | 32.3% | 98.3% | 76.8% | 61% | 75.4% | 64% | 88.3% | 101% | 91.7% | 92.8% | 82.3% | 81.6% | 74.9% | 52.4% | 91.9% | 67% | 99.3%
Cc1ccc(NC(=O)c2ccc(CN3CCN(C)CC3)cc2)cc1Nc1nc(-c2cccnc2)cs1 | 68% | 38.6% | 90.2% | 60.2% | 40.3% | 93.1% | 17.7% | 39.4% | 14.5% | 16.1% | 76.5% | 3.08% (active) | -9.2% (active) | 33.8% | 32.9% | 70.8% | 3.18% (active) | -81.5% (active) | 17% | 35.5%
Cn1cc(-c2ccc(F)c(C(F)(F)F)c2)nc1C1CCN(c2ncnc3[nH]ncc23)CC1 | 72.3% | 55.3% | 75.3% | 52.1% | 76.9% | 65.3% | 47.8% | 50.4% | 69.1% | 84.4% | 77.3% | 77.8% | 76.5% | 72.5% | 56.7% | 44.7% | 70.8% | 51.5% | 74.3% | 83.4%
O=c1sn(-c2cccc3ccccc23)c(=O)n1Cc1ccccc1 | 100% | 96.8% | 102% | 76.6% | 101% | 89.3% | 74.4% | 70.7% | 107% | 89.8% | 108% | 9.59% (active) | 96.5% | 101% | 99.3% | 105% | 105% | 114% | 89.2% | 89.8%
CC(C)(C)c1nc(-c2cccc(NS(=O)(=O)c3c(F)cccc3F)c2F)c(-c2ccnc(N)n2)s1 | 63.6% | 84.5% | 90.3% | 77.1% | 74.4% | 92.9% | 57.5% | 53.6% | 91.9% | -5.08% (active) | 105% | 50.8% | 21.8% | 47.1% | 90% | 105% | 112% | 114% | 25.2% | 32%
